This is one part of a sample in which hits are shown more often than they occur.
Dicer processing: inhibitors of Dicer pre-microRNA processing, primary screen, biochemical, cat-ELCCA, chemiluminescence; AID 1347074, 2019; cat-ELCCA pre-miR-21 Dicer processing; hits give high values; Endoribonuclease Dicer (Homo sapiens), Q9UPY3; z-score at 25 µM; actives 6% (n = 47,000); in the data active = z-score above about 3, passing the limit was not always enough;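 also: plate controls were vehicle for no effect and no enzyme for full effect; higher signal means more uncleaved substrate so more Dicer inhibition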
* = called active by the depositor.

SMILES | Dicer processing
CC(C)(C)C1CCc2nc(N)c3c(=O)oc4ccccc4c3c2C1 (stereo unspecified) | 5*
Cc1ccc(C2CC(C(F)(F)F)n3nc(C(=O)NC4CCCC4)c(Cl)c3N2)cc1 (stereo unspecified) | 0.93
C#CCOc1ccc(C2C3=C(CCCC3=O)NC3=C2C(=O)CCC3)cc1 | 0.15
CCOC(=O)C1=C(c2ccccc2)Nc2ncnn2C1c1cccc(Br)c1 (stereo unspecified) | 3.2*
COC(=O)c1scc(S(=O)(=O)Cc2cccs2)c1N/N=C(\C#N)S(=O)(=O)c1cccs1 | 6
CCCCCCCNC1CC(=O)N(c2ccc(F)cc2)C1=O (stereo unspecified) | 3.9*
COc1cccc(Nc2nc3ccccc3s2)c1 | 0.59
CCCN(C(=O)CC#N)C(=O)Nc1ccccc1C | 0
O=[N+]([O-])c1cc(-c2nc(-c3cccc(C(F)(F)F)c3)no2)cs1 | 0.41
CCOc1cc(C2c3c(oc4ccc(F)cc4c3=O)C(=O)N2Cc2ccc3c(c2)OCO3)ccc1O (stereo unspecified) | -0.8
COc1cc(Cl)c(C2Oc3nc(SC)nnc3-c3ccccc3N2C(C)=O)cc1OC (stereo unspecified) | 0.31
COc1ccc(N2C(=O)C3C4c5ccccc5C(CO)(c5ccccc54)C3C2=O)cc1 (stereo unspecified) | -0.87
Cn1c(=O)c2c(nc(Cl)n2Cc2ccc(C(C)(C)C)cc2)n(C)c1=O | 16
O=C(Oc1c(-c2ccccc2)c(=O)n2c3c(cccc13)CC2)c1ccccc1 | -2
c1ccc2[nH]c(CSCSCc3nc4ccccc4[nH]3)nc2c1 | -0.12
Nc1nonc1-c1nc2ccccc2n1Cc1c(F)cccc1Cl | 0.37
Nc1nc(-c2ccc(Cl)cc2)c(-c2ccccc2)s1 | 0.25
Cn1c(SCC(=O)NN2CC(=O)N(c3cccc(Cl)c3)CC2=O)nnc1-c1ccncc1 | 0.51
CCOC(=O)c1nc2sc3c(c2c(=O)[nH]1)CCCC3 | -0.09
Cc1cc(S(=O)(=O)O/N=C(\N)CS(=O)(=O)c2ccccc2)c(Cl)cc1Cl | -0.25
Nc1ccc2nc(SCC(=O)N3CCCCC3)sc2c1 | -3.7
Cc1cc(C)c(C(=O)CC(=O)c2ccccc2Cl)c(O)c1 | 1.4
N/C(=N\C(=O)N1CCOCC1)c1ccccc1 | -0.12
CCCOc1cccc(C2c3c(oc4ccccc4c3=O)C(=O)N2c2ccccn2)c1 (stereo unspecified) | -5.9
CCOC(=O)C1=C(C)NC(=O)C1CC(=O)Nc1ccc(C(=O)OCC)cc1 (stereo unspecified) | -1.1
SMILES | Dicer processing
O=C(CSc1nn2cnnc2s1)N(C1CCCCC1)C1CCCCC1 | 2
Cc1ccc(C(C)C)c(OCCSc2ncnc3nc[nH]c23)c1 | -0.81
O=C(CSc1n[nH]c(=O)n1-c1ccccc1)c1ccc2c(c1)OCCO2 | 1.2
CN(C)c1cc(C(F)(F)F)nc2c(Br)c(C(C)(C)C)nn12 | -1.7
COCCN1C(=O)C(=O)/C(=C(\O)c2ccc(OC)cc2)C12C(=O)N(C)c1ccccc12 (stereo unspecified) | -0.25
Cc1ccc(/C=C/c2onc(C)c2[N+](=O)[O-])o1 | -1.3
CCOc1ccc(C2c3c(oc4ccc(F)cc4c3=O)C(=O)N2Cc2ccco2)cc1 (stereo unspecified) | 0.16
Cc1cc(C)c2c(c1)-c1cc(C)nn1C(c1ccc(O)cc1O)N2 (stereo unspecified) | 1.4
CCOCCOC(=O)C1=C(C)NC2=C(C(=O)CC(c3cccs3)C2)C1c1ccc(OC)c(O)c1 (stereo unspecified) | -0.96
O=c1c2ccccc2oc2cc(O)ccc12 | 0.39
CCOC(=O)NC(=S)NCCc1c[nH]c2ccccc12 | 1
CC1=C(C(=O)OCC2CCCO2)C(c2cccc(O)c2)C2=C(CC(C)(C)CC2=O)N1 (stereo unspecified) | 3.1*
Cc1c(-c2cc(N3C(=O)c4ccccc4C3=O)n(C)n2)sc2ccc(Cl)cc12 | -1.1
CCc1ccc(CN2CCN(C3CCCC(C)C3)CC2)cc1 (stereo unspecified) | 3*
CCCNS(=O)(=O)c1ccc(OC)c(-c2nnc3c4ccccc4c(C)nn23)c1 | 0.63
Cn1c(-c2ccc3nc(-c4ccc(N)cc4)[nH]c3c2)nc2cc(N)ccc21 | 5.7*
COc1ccc(CCN2C(=O)CSC2=Nc2cc(Cl)cc(Cl)c2)cc1OC | -0.84
N#CCC(=O)NNC(=S)Nc1ccc(Cl)c(Cl)c1 | -0.46
COC(=O)C1C(=O)C2=C(CC1C)Nc1ccccc1NC2c1ccc2c(c1)OCO2 (stereo unspecified) | -0.56
CC(=O)Oc1ccccc1/C(=C/C=C(c1ccccc1)c1ccccc1)N1CCOCC1 | 4.3*
COC(=O)C1=C(C)Nc2nc3ccccc3n2C1c1cccc(C)c1 (stereo unspecified) | 1
COc1ccc2c(c1)c(C(=O)CNc1nccs1)c(C)n2C | 6.6
c1ccc(-c2csc3ncnc(N4CCN(Cc5ccc6c(c5)OCO6)CC4)c23)cc1 | 4.7*
Nc1ccc2oc(-c3cccc4ccccc34)nc2c1 | 5.2*

Screens as filed in PubChem.
